Bioassay records as filed in PubChem.
Compounds with a hit are over-represented: about 3.2% of the library has one in this group of screens.
BRCA1 expr up: activators of BRCA1 expression. hit rate 1.1% among 380,000. Potency, µM (highest dose often 46.1 µM), for the others: at the highest dose activation, usual class: activators. MCF7-BRCA1-FFLuc reporter, luminescence, 48 h; response scale: scaled: vehicle 0%, 10 µM genistein 100%; further: potency means the concentration at half of the fitted maximal effect; nearly all actives have a fitted effect of over 80% in size
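Cells: MCF7-BRCA1-FFLuc, 2000/well. Exposure: 48 h, 37 °C, 5% CO2. Read: luminescence, 15 min post-substrate. Controls: genistein 10 microM (maximal activation), DMSO (neutral).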
Nrf2 ARE act: activates Nrf2 signaling; hit rate 0.31% among 410,000; AREc32 ARE-luciferase reporter (MCF7-derived line), luminescence, 24 h; Potency, µM (highest dose often 46.1 µM), without a hit: at the top dose activation, hits mostly activators; further: potency means the concentration at half of the fitted maximal effect; % of control where 0% means no effect; nearly all actives have a fitted effect of over 65% in size
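Cells of the AREc32 ARE-luciferase line are plated in OPTI-MEM containing 5% FBS and left overnight at 37 deg C. Compounds are pinned in, incubation continues 24 hr, and firefly luciferase signal is then measured.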
IL2 activator: IL-2 activation; IL-2 activation reporter assay, cell-based qHTS; stimulated with anti-CD3/CD4/CD28 beads; in transgenic mouse T cells; activation, % (series mostly up to about 46 µM); hit rate 0.065% among 360,000; AID 652025; in the data active means activation above about 50%; inconclusive means mostly about 30% to 49%; further: 0% is about no effect
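Using fluorescent plate cytometry, EGFP and DsRed are detected in transgenic mouse T cells stimulated 18 h at 37 degrees C with antibody-coated beads after 60 min compound pretreatment.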
p53 reactivator: restores transcriptional activity of mutant p53 | H1299 p53-A138V BP100-luciferase reporter, luminescence, 24 h | Potency, µM (top dose mostly 92.2 µM), for inactives: at the top dose activity change, positive = activation, hits mostly activators | hit rate 0.063% among 320,000; further: potency means the concentration at half of the fitted maximal effect; % of control where 0% means no effect; nearly all actives have a fitted effect of over 45% in size
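H1299 (p53-null), stable ts p53-A138V + BP100-Luc; 1000 cells/well, Opti-MEM/10% FBS; cpd 4 pt, 1:5; 24 h, 37 deg C, 5% CO2; detection reagent 10 min RT; luminescence.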
Nrf2 inh: inhibitors of Nrf2 signaling | A549 ARE-Fluc reporter, luciferase luminescence, 18-24 h | Potency, µM (doses to about 46 µM), for the others: at the highest dose activity change, negative = inhibition, most hits filed as inhibitors | hit rate 2.1% among 360,000 | AID 504444; further: potency means the concentration at half of the fitted maximal effect; on the % scale 0 is the no-effect control and ±100 the full control effect; nearly all actives have a fitted effect of over 60% in size
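Quantitative HTS in A549 cells stably bearing an antioxidant response element-firefly luciferase construct. Inhibition of Nrf2-driven transcription was scored by luminescence after 18-24 h of compound exposure at 37 °C.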
A549 tox: kills or reduces viability of A549 cells in Nrf2 counter-screen. A549 ARE-Fluc cells, CellTiter-Fluor viability, 18-24 h. hit rate 0.16% among 390,000. AID 504648. Potency, µM (doses to about 46 µM), for inactives: top-dose activity change, negative = cytotoxicity, most hits filed as inhibitors; further: potency means the concentration at half of the fitted maximal effect; on the % scale 0 is the no-effect control and ±100 the full control effect
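A549 ARE_Fluc cells in 5% FBS OPTI-MEM were exposed to compounds in concentration-response for 18-24 h at 37 deg C. Viability was read by CellTiter-Fluor fluorescence (Ex 405/Em 525) after 30 min, before the luciferase read.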
Active calls of the source: *. Unless noted, the call rests on the fitted dose curve; in most records, active means well fitted curve in the direction sought with a large enough effect; inconclusive means small, poorly fitted or top-dose-only effect, or another doubt; inactive means no such curve, though single readings can be large; an effect the other way counts as inactive or inconclusive.

O=C(c1ccccc1)N1CCc2cc(CNS(=O)(=O)c3ccc(Cl)s3)ccc21 was read as Nrf2 ARE act 0.4% and A549 tox -10.4%.
`C=C(C)C1CC=C(C)/C(=N/NC(=O)c2cccs2)C1` (stereo unspecified) gave BRCA1 expr up 10µM*, Nrf2 ARE act 6.8%, IL2 activator -0.5, p53 reactivator inconclusive, Nrf2 inh 12.8% and A549 tox 15.7%.
O=C(CC1SC(=Nc2ccc(OC(F)F)cc2)N(CCC2=CCCCC2)C1=O)Nc1ccccc1F (stereo unspecified) was read as BRCA1 expr up -28.3%, Nrf2 ARE act 6.9%, IL2 activator -1.5, p53 reactivator 1.6%, Nrf2 inh 20.6µM* and A549 tox -17.4%.
Screening CCOc1ccc(N=Nc2c(N)[nH][nH]c2=O)cc1 returned BRCA1 expr up 5.01µM*, Nrf2 ARE act 0.7%, IL2 activator 0.6, p53 reactivator inconclusive, Nrf2 inh inconclusive and A549 tox -25.2%.
`CCc1ccc(CNC(=O)c2ccc(NC(=O)N3CC(C)Sc4ccccc43)cc2)cc1` (stereo unspecified) gave Nrf2 ARE act 0.8%, Nrf2 inh -0.9% and A549 tox 3.2%.
For CCCNC(=O)c1nnsc1S(=O)(=O)c1ccc(Cl)cc1 the results were BRCA1 expr up -65.9%, Nrf2 ARE act -2.7%, IL2 activator -1.0, p53 reactivator -19.1%, Nrf2 inh 23.1µM* and A549 tox inconclusive.
Screening O=C(Nc1ccc2oc(=O)ccc2c1)c1cc2ccccc2o1 returned BRCA1 expr up 2.51µM*, Nrf2 ARE act 4.0%, IL2 activator 0.2, p53 reactivator inconclusive, Nrf2 inh 5.0% and A549 tox -4.3%.
O=C(CSc1nnc(-c2ccco2)c(-c2ccco2)n1)Nc1ccccc1 was read as BRCA1 expr up -20.2%, Nrf2 ARE act 12.6µM*, IL2 activator 0.4, p53 reactivator 4.9%, Nrf2 inh -17.9% and A549 tox -11.7%.
CC(=O)N1c2ccc(S(=O)(=O)NCC3CCC(C(=O)NC4CCC(C)CC4)CC3)cc2CC1C (stereo unspecified) was read as BRCA1 expr up -10.7%, Nrf2 ARE act -0.5%, IL2 activator -5.4, p53 reactivator 2.5%, Nrf2 inh 16.4µM* and A549 tox 3.4%.
For Cc1cccc(NC(=O)c2cccc(NC(=O)c3ccccc3)c2)n1 the results were BRCA1 expr up 4.0%, Nrf2 ARE act 0.5%, IL2 activator -1.5, Nrf2 inh -16.5% and A549 tox -1.5%.
COc1ccc(NC(=O)C2CCC(CNS(=O)(=O)c3ccc(Br)s3)CC2)c(OC)c1 (stereo unspecified) was read as Nrf2 ARE act -0.1%, Nrf2 inh inconclusive and A549 tox 0.5%.
`Cc1ccc(NC(=O)Cc2c[nH]c3ccccc23)cc1S(=O)(=O)N1CCCCCC1` gave BRCA1 expr up -19.4%, Nrf2 ARE act 0.1%, IL2 activator -1.2, p53 reactivator 4.6%, Nrf2 inh 1.7% and A549 tox -0.8%.
CCOc1ccccc1-n1ccnc(NCc2ccc(F)cc2)c1=O was read as BRCA1 expr up 12.9%, Nrf2 ARE act 3.8%, Nrf2 inh inconclusive and A549 tox 7.5%.
Screening CC(=O)c1cccc(Nc2ccc(Br)cc2)c1 returned BRCA1 expr up 10µM*, Nrf2 ARE act 3.4% and IL2 activator 0.4.
Cc1ccc(-n2nnc(-c3nsc(NC(=O)c4ccc(C)c(C)c4)n3)c2C)cc1 was read as BRCA1 expr up 7.5%, Nrf2 ARE act 4.2%, Nrf2 inh inconclusive and A549 tox 9.2%.
C=CCn1c(NCc2ccccc2O)nc2ccccc21 was read as BRCA1 expr up 86.7%, Nrf2 ARE act 5.6%, IL2 activator -0.8, p53 reactivator 29.6%, Nrf2 inh -14.6% and A549 tox -7.2%.
For C/C(=N\NC(=O)c1ccc(Cl)cc1)c1ccccn1 the results were BRCA1 expr up -54.3%, Nrf2 ARE act inconclusive, IL2 activator -2.1, p53 reactivator inconclusive, Nrf2 inh 3.66µM* and A549 tox inconclusive.
For CC(C1CC1)N(Cc1ccccc1)C(=S)Nc1ccccc1Cl (stereo unspecified) the results were BRCA1 expr up -20.2%, Nrf2 ARE act 1.6%, IL2 activator -1.4, p53 reactivator 1.3%, Nrf2 inh 29.1µM* and A549 tox -12.3%.
For N=c1c2c(ccn1-c1ccccc1)Oc1ccc3ccccc3c1C2c1ccccc1 (stereo unspecified) the results were Nrf2 inh 16.4µM* and A549 tox inconclusive.
Cc1ccc(NC(=O)Cc2n[nH]c(=O)c3ccccc23)cc1S(=O)(=O)N1CCCCCC1 was read as BRCA1 expr up -58.2%, Nrf2 ARE act 1.7%, IL2 activator -4.5, p53 reactivator -3.6%, Nrf2 inh 10.3µM* and A549 tox -17.8%.
CCOC(=O)NCc1ccc2[nH]c(C)cc2c1 was read as BRCA1 expr up 12.8%, Nrf2 ARE act 2.4%, IL2 activator -2.1, p53 reactivator 13.8%, Nrf2 inh 9.8% and A549 tox 7.9%.
CC(C)CCNC(=O)CCn1c(=O)c2cccn2c2cccnc21 was read as Nrf2 ARE act 8.1%, Nrf2 inh 12.4% and A549 tox -4.3%.
COc1ccc(Cn2c(=O)[nH]c3cc(C(=O)N4CCN(Cc5ccccc5)CC4)ccc3c2=O)cc1 was read as BRCA1 expr up -63.7%, Nrf2 ARE act -1.0%, IL2 activator 0.4, p53 reactivator -8.7%, Nrf2 inh 23.1µM* and A549 tox -20.1%.
For COc1ccc(CNCc2ccccc2)cc1COc1ccc(NC(C)=O)cc1 the results were BRCA1 expr up 0.0%, Nrf2 inh 3.5% and A549 tox 0.0%.
CCOc1ccc(C(=O)c2cn(CC(=O)Nc3ccc4c(c3)OCO4)c3ccc(OC)cc3c2=O)cc1 was read as BRCA1 expr up 3.8%, Nrf2 ARE act -0.6%, Nrf2 inh 4.0% and A549 tox 2.2%.
C/C(=N/NC(=O)c1ccccn1)c1c[nH]c2ccccc12 was read as BRCA1 expr up 7.08µM*, Nrf2 ARE act 12.7%, IL2 activator -0.4, p53 reactivator 8.7%, Nrf2 inh inconclusive and A549 tox 13.8%.
